Compound activity: PubChem, National Center for Advancing Translational Sciences (NCATS)
IMPase Li inh: qHTS Assay for Identifying the Cell-Membrane Permeable IMPase Inhibitors: Potentiation with Lithium. CHO-M1 cells, IP1 TR-FRET (IP-One), carbachol + lithium. Potency, µM (top dose mostly 59.4 µM), for inactives: top-dose activity, negative = IMPase inhibition, usual class: inhibitors. actives 0.35% (n = 210,000). AID 1457, 2008;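 note: IP1 builds up when IMPase is blocked and the TR-FRET signal falls; potency is the fitted concentration of half-maximal effect; plate controls were basal vehicle for no effect and high inhibitor control for full effect; nearly all actives have a fitted effect of over 50% in size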
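CHO cells stably expressing M1 receptor (2000/well) were cultured 16–30 h, then exposed to compounds with a small lithium addition for 30 min at 37C. IP1 was measured by TR-FRET competition; AC50 from Hill fits.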
IMPase inh: qHTS Assay for Identifying the Cell-Membrane Permeable IMPase Inhibitors; Inositol monophosphatase 1 (Rattus norvegicus), P97697; inhibition (IP1 accumulation), % at 46.1 µM; CHO-M1 cells, IP1 accumulation, HTRF TR-FRET ratio; 120,000 tested, under 10 active; active = well fitted curve in the direction sought with a large enough effect in the signal ratio, not every such curve was filed as active; inconclusive = small, poorly fitted or top-dose-only effect, or a change in a side signal; inactive = no such curve, though single readings can be large or run the other way; the % refers to the signal ratio;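 note: cells stimulated with carbachol in lithium chloride buffer; plate controls were DMSO basal wells for no effect and reference inhibitor wells for full effect; higher means more IMPase inhibition seen as more IP1 and lower FRET ratio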
Target sequence (P97697 whole entry, looked up): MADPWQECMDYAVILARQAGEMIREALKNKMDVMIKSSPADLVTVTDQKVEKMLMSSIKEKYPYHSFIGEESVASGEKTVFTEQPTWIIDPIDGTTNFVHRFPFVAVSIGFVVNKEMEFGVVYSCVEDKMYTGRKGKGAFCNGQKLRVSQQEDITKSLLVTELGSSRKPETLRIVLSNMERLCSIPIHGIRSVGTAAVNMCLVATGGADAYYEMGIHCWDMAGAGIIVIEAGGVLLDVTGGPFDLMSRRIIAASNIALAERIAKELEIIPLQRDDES
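CHO-M1, 2000 cells/well, cultured 16–30 h; cpd up to 46 uM; carbachol (50 uM solution, stimulation buffer w/ 50 mM LiCl, pH 7.4), 30 min 37C; IP-One TR-FRET, 10 min RT; Ex 320/Em 665, 620; Hill-fit AC50.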
ALOX15B inhib: qHTS Assay for Inhibitors of 15-hLO-2 (15-human lipoxygenase 2); Potency, µM (titrated, usually from 57.1 µM), inactives show top-dose activity change, negative = inhibition, hits mostly inhibitors; purified 15hLO-2, xylenol orange hydroperoxide absorbance; Polyunsaturated fatty acid lipoxygenase ALOX15B (Homo sapiens), O15296; actives 0.56% (n = 110,000); note: potency is the fitted concentration of half-maximal effect; nearly all actives have a fitted effect of over 60% in size
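Read-out: hydroperoxide product oxidises ferrous iron, measured as xylenol orange complex via the 573-to-405 nm absorbance ratio after 30 min. Reaction: 50 nM enzyme, 15 min compound preincubation, 45 uM arachidonic acid, 90 min RT, Hepes pH 7.5 with Triton X-100.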
ALOX12 inhib: qHTS Assay for Inhibitors of 12-hLO (12-human lipoxygenase); Potency, µM (doses to about 57.1 µM), without a hit: at the top dose activity change, negative = inhibition, most hits filed as inhibitors; purified 12-hLO, xylenol orange hydroperoxide absorbance; actives 0.12% (n = 150,000); AID 1452, 2008; note: potency is the fitted concentration of half-maximal effect; nearly all actives have a fitted effect of over 55% in size
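Purified human 12hLO (150 nM final) was preincubated with compounds for 15 min at room temperature in 25 mM Hepes pH 7.0, 0.01% Triton X-100, then reacted with 40 uM arachidonic acid for 30 min. Hydroperoxide was detected with ferrous iron/xylenol orange.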
An asterisk follows results filed as active; u = inconclusive; x = no result given; [ ] = dose if it differs, or a comment. Only some compounds are listed: those with a hit (about 0.57% of all), similar ones and a draw of the others. Unless noted, calls come from the whole dose curve; as a rule, active = well fitted curve in the direction sought with a large enough effect; inconclusive = small, poorly fitted or top-dose-only effect, or another doubt; inactive = no such curve, though single readings can be large; an effect the other way counts as inactive or inconclusive. Unless noted, % is set by controls: 0 for no effect and ±100 for the full control effect.

SMILES	IMPase Li inh	IMPase inh	ALOX15B inhib	ALOX12 inhib
CC1(C)Cc2ccccc2-c2nc3n(c(=O)c21)CCS3	7%	x	x	x
COc1cc(C2C(C(C)=O)=C(O)C(=O)N2CCN(C)C)ccc1O (configuration not stated)	4%[38.3 µM]	2	9%	-6%
O=C(COc1ccc2ccccc2c1)NCCNC(=O)COc1ccc2ccccc2c1	13µM*	u	7%	-1%
c1ccc(Cn2nc(-c3ccccc3)nc2-c2ccccc2)cc1	17%	x	x	-3%
O=C(COc1ccc2ccccc2c1)NNC(=O)Cc1ccccc1	u	x	x	-1%
C=CCOc1ccc2cccc(/C=N/NC(=O)c3cc4cc([N+](=O)[O-])ccc4s3)c2c1	0%[38.3 µM]	6	10µM*	0%
CCCCNc1nc(C)nc2c1nc(-c1ccccc1)n2CCCN1CCCCC1C (configuration not stated)	14%	x	53%	1%
CCOc1cc2[nH]c(=O)n(CCCC(=O)NCc3ccco3)c(=O)c2cc1OCC	-4%[38.3 µM]	5	4%	-5%
OC[C@H]1NC[C@@H](O)[C@@H](O)[C@H]1O	-4%	-1	8%	1%
N#Cc1c(-c2ccccc2)nc(SCC(=O)NC2CCCCC2)[nH]c1=O	10µM*	x	x	x
COc1ccc(-c2nc3c(c4c2C[C@H](c2ccccc2)OC4)CN(S(=O)(=O)c2ccc(C)cc2)CC3)c(C)c1	3%	x	x	2%[11.4 µM]
CN(C)CCCc1c2ccccc2nc2ccc(Cl)cc12	22%	x	15%[11.4 µM]	7%[11.4 µM]
COc1ccccc1CNc1ccnc(-c2ccc3c(c2)OCO3)n1	-1%	x	-10%	-8%
c1ccc(Sc2cnc3ccccc3n2)cc1	13µM*	u	3%	-2%
N.N.N.N.N.N.N.N.N.N.N.N.N.N.O.O.[Cl-].[Cl-].[Cl-].[Cl-].[Cl-].[Cl-].[Ru].[Ru].[Ru]	10%	x	x	x
CC(C)(C)C(=O)NCC12C=CC(O1)C1C(=O)N(c3ccccc3)C(=O)C12 (configuration not stated)	3%	-1	x	-1%
COc1ccccc1/C=C\C=N\n1c(C2CCCCC2)n[nH]c1=S	9%[38.3 µM]	5	13µM*	-9%
CCOC(=O)c1cc(C)[nH]c(=S)c1C#N	0%[38.3 µM]	0	25µM*	-7%
N#Cc1sc2nc(-c3cccs3)cc(-c3ccccc3)c2c1N	10µM*	-25	x	9%
O=C(Nc1c(C(=O)Nc2cccc(F)c2)oc2ccccc12)c1ccc2c(c1)OCO2	14µM*	1	u	-19%
O=C(O)CCC(=O)N1CCN(c2nc(-c3ccccc3Cl)c3cc(Br)ccc3n2)CC1	14µM*	u	-18%	-5%
Cc1ccc(N(CC(=O)Nc2ccc(-c3nc4ccc(C)cc4s3)cc2)S(C)(=O)=O)cc1	13µM*	5	-12%	-7%
CCC(C)C1NC(=O)C(CCNCS(=O)(=O)O)NC(=O)C(NC(=O)C(CCNCS(=O)(=O)O)NC(=O)C(NC(=O)C(CCNCS(=O)(=O)O)NC(=O)CCCCC(C)C)C(C)O)CCNC(=O)C(C(C)O)NC(=O)C(CCNCS(=O)(=O)O)NC(=O)C(CCNCS(=O)(=O)O)NC(=O)C(C(C)CC)NC1=O (configuration not stated)	-3%	x	4µM*	u
CCOC(=O)C1=C([Si](C)(C)C)c2ccccc2N(S(=O)(=O)C(F)(F)F)C1C(=O)OCC (configuration not stated)	31%	x	5%[0.0915 µM]	-8%[0.00818 µM]
C[C@H]1CC[C@@H]2N(C1)C[C@H]1[C@@H]3C[C@H]4[C@@H](C/C(=N\O)[C@H]5C[C@@H](O)CC[C@@]54C)[C@@H]3CC[C@H]1[C@]2(C)O	24%	x	x	x
SMILES	IMPase Li inh	IMPase inh	ALOX15B inhib	ALOX12 inhib
CCOc1cc(NC(=S)Nc2cccc(OC)c2)c(OCC)cc1NC(=O)c1ccc(C)cc1	3%[38.3 µM]	-9	u	-17%
CCNc1ncc2nc(-c3cc(F)cc(F)c3)c(=O)n(CCc3ccccc3)c2n1	-17%	x	-7%	x
Cc1cc(Cl)ccc1N=c1ssnc1Cl	4%[38.3 µM]	3	u	-23%
CCOc1ccc2cc(C(=O)c3ccccc3)c(=O)oc2c1	25µM*	x	x	1%
O=C(CNC(=S)NC(=O)c1ccc(Cl)cc1)c1ccccc1	10µM*	x	x	-9%
O=C(O)C1=CC(c2ccc(Br)cc2)n2ncnc2N1 (configuration not stated)	x	0	x	x
Cc1cc(SCC(=O)Nc2ccc(Cl)cc2)nc2ccccc12	x	5	x	x
O=[N+]([O-])c1ccc(N/N=C/c2ccc[nH]2)cc1	-8%	x	x	6.3µM*
O=C(COc1ncnc2c(Cl)cc(Cl)cc12)NC1CCCCCC1	22µM*	9	-9%	3%
N#Cc1cc2c(nc1SCc1ccccc1)CCCC2	16µM*	x	x	-1%
CC(C)C(OC(=O)c1cccs1)C(=O)NCc1cccs1 (configuration not stated)	25µM*	2	-5%	-2%
c1ccc2nc(CC[C@@H]3CCCCN3)ccc2c1	-2%	x	1%[11.4 µM]	-2%[11.4 µM]
N#Cc1ccc(Oc2ccc(-c3nc4ccccc4nc3-c3ccccc3)cc2)cc1C#N	-2%	-1	x	3%
COc1ccc(-c2nc(-c3ccccc3)c(NC(C)(C)C)o2)cc1	19%	x	x	7%
CCCCS(=O)(=O)N1C2=NC(C(=O)OC)=C(C(=O)OC)[C@@H]3Nc4ccccc4[C@]23C[C@H]1C(=O)OC	1%	x	x	-2%[11.4 µM]
C=CCN1C(=O)/C(=C2/Sc3ccc(OC)cc3N2C)SC1=NCc1ccccc1	2µM*	x	x	x
C=C1Cc2c(Cl)cc3[nH]c4c5c3c2[C@@]2(O)[C@@H]1C[C@@H]2C(C)(C)O[C@H]5[C@@H]1CC[C@@]2(O)[C@@]35O[C@@H]3[C@@H](O)[C@@H](C(=O)O)O[C@H]5CC[C@]2(C)[C@@]41C	8%	x	x	x
CCOC(=O)Cn1c(=NC(=O)c2nc3ccccc3s2)sc2cc(S(N)(=O)=O)ccc21	10µM*	x	x	-3%
CCC(Sc1nc2ccccc2[nH]1)C(=O)Nc1cc(C)on1 (configuration not stated)	33%[38.3 µM]	u	-9%	-2%
O=C(Nc1nnc(CCS(=O)(=O)c2ccc3ccccc3c2)s1)c1cccs1	11µM*	x	x	-4%
Cc1cc(C)cc(-n2c(C)cc(C=C(C#N)C#N)c2C)c1	10µM*	0	-6%	4%
COc1ccc(S(=O)(=O)Nc2ccccc2SC)cc1C	11µM*	4	-15%	-10%
CCSc1nc(-c2ccccc2)c(C#N)c(=O)[nH]1	2µM*	u	3%[11.4 µM]	0%
N#CC1=C2SCN(c3ccccc3)CN2C(=O)CC1c1cccs1 (configuration not stated)	28µM*	-14	13µM*	u
COC(=O)NNC(=O)COc1ccc2ccccc2c1Br	u	x	x	-1%
Nc1ccccc1N=c1ssnc1Cl	-4%	x	x	x
CC(C)c1cc(Nc2cccc(O)c2)cc(C(C)C)c1O	2%[38.3 µM]	0	13µM*	u
CCCn1c(-c2ccc(F)cc2)nc2c(NCCCN3CCOCC3)nc(C)nc21	3%	x	35%	8%
